# The campaign covered roughly 37,000 compounds. About 2,800 (7.6%) were called active. Inconclusive results (about 1%) are left out. Rule as the data show it: active = inhibition above about 80%; inconclusive = no clear call, values can overlap the other calls; inactive = below that. Many of the other results were omitted from the sample, so actives are more common in it than they were.
# Experiment: NOMO-1 AML cell viability reduction, primary screen, STK33 inhibitor project, CellTiter-Glo luminescence (AID 2330)
# Details: NOMO-1 AML viability, 72 h, hits give high values, concentration not given here
row,Structure (SMILES),inhibition
1,Cc1noc(C)c1NC(=O)Nc1ccc2c(c1)C(=O)N([C@H](C)CO)C[C@H](C)[C@H](CN(C)Cc1ccc(Oc3ccccc3)cc1)O2,30% (inactive)
2,C[C@@H]1CN([C@H](C)CO)C(=O)c2cccc(NC(=O)c3cnccn3)c2O[C@@H]1CN(C)Cc1ccc(C(=O)Nc2ccccc2N)cc1,126% (active)
3,CC(C)NC(=O)N(C)C[C@H]1Oc2c(NS(C)(=O)=O)cccc2C(=O)N([C@@H](C)CO)C[C@H]1C,12.9% (inactive)
4,CCn1c(SCC(=O)c2ccc(OC)cc2)nnc1-c1ccc(Cl)cc1Cl,-7.21% (inactive)
5,COc1ccc(CN(C)C[C@H]2Oc3ccc(NC(=O)Cc4ccccc4)cc3CC(=O)N([C@@H](C)CO)C[C@@H]2C)cc1,22.8% (inactive)
6,C[C@H]1CN([C@@H](C)CO)C(=O)Cc2cc(NC(=O)CCCN(C)C)ccc2O[C@@H]1CN(C)Cc1ccc(-c2ccccc2)cc1,24.3% (inactive)
7,Cc1noc(C)c1NC(=O)N(C)C[C@@H]1Oc2ccc(NS(C)(=O)=O)cc2C(=O)N([C@@H](C)CO)C[C@@H]1C,-15.6% (inactive)
8,C[C@@H]1CN([C@H](C)CO)C(=O)Cc2cc(NC(=O)C3CCCCC3)ccc2O[C@H]1CN(C)S(=O)(=O)c1ccc(Cl)cc1,28.6% (inactive)
9,C[C@H]1CN([C@@H](C)CO)C(=O)c2cc(NS(=O)(=O)c3cn(C)cn3)ccc2O[C@H]1CN(C)CC1CCCCC1,0.874% (inactive)
10,C[C@H](CO)N1C[C@H](C)[C@H](CN(C)C)Oc2c(NS(=O)(=O)c3ccc(Cl)cc3)cccc2C1=O,17.7% (inactive)
11,C[C@@H]1CN([C@H](C)CO)C(=O)Cc2cc(NC(=O)NC3CCCCC3)ccc2O[C@H]1CN(C)Cc1ccc(Cl)c(Cl)c1,20.7% (inactive)
12,C[C@H](CO)N1C[C@H](C)[C@@H](CN(C)Cc2ccc3c(c2)OCO3)Oc2ccc(NC(=O)Nc3ccc(F)cc3)cc2C1=O,-1.77% (inactive)
13,COc1ccc(CN(C)C[C@H]2Oc3c(NC(=O)NC4CCCCC4)cccc3C(=O)N([C@@H](C)CO)C[C@@H]2C)cc1,48.8% (inactive)
14,COc1ccc(OC)c(NC(=O)Cn2cc(C(=O)C3CC3)c3ccccc32)c1,-2.38% (inactive)
15,C[C@@H]1CN([C@H](C)CO)C(=O)Cc2cc(NC(=O)C3CCCCC3)ccc2O[C@@H]1CN(C)Cc1ccc(C(F)(F)F)cc1,101% (active)
16,C[C@@H]1CN([C@@H](C)CO)C(=O)c2cc(NC(=O)Nc3cccc4ccccc34)ccc2O[C@H]1CN(C)Cc1ccc(Cl)c(Cl)c1,94% (active)
17,Oc1cc(O)c2c(c1)OC(c1ccc(O)c(O)c1)C(O)C2 (stereo unspecified),6.96% (inactive)
18,COc1ccc(-c2nnc(SCC(=O)O)n2-c2ccccc2)cc1OC,-16.5% (inactive)
19,Cc1sc2ncnc(SCC(=O)Nc3ccccc3)c2c1-c1ccccc1,26.6% (inactive)
20,Cc1nc(SCC(=O)Nc2ccc(C(=O)O)cc2)[nH]c(=O)c1C,24.5% (inactive)
21,C[C@@H]1CN([C@H](C)CO)C(=O)c2cc(NC(=O)Nc3ccc(C(F)(F)F)cc3)ccc2O[C@H]1CN(C)C(=O)Nc1ccccc1,24.7% (inactive)

# From PubChem BioAssay AID2330 (Broad Institute, 2010)
